The sample as a whole holds a higher share of hits than the screen did.
U2OS ROS induce: inducers of reactive oxygen species in cancer cells; ROS induction (% of piperlongumine), % at 10 µM; U2OS ROS induction, H2DCF-DA fluorescence; AID 624156; 2% of 46,000 active; in the data active = ROS induction above about 79%, passing the limit was not always enough; inconclusive = no clear call, values can overlap the other calls;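 also: 0% = DMSO vehicle median and 100% = reference compound median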
PD-1 reverse act: activators reversing PD-1 mediated T-cell inhibition; primary human CD4 T cells, PD-L1 beads, CellTiter-Glo 96 h; activation, % (concentration not given with the values); 29,000 tested, under 10 active; AID 2316; call rule not given here;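 also: 0% = median vehicle wells and 100% = positive control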
MITF inh: MITF inhibition. 0.28% of 37,000 active. inhibition, % (concentration not given with the values). TRPM1 promoter luciferase, luminescence, 24 h; in the data active = inhibition above about 85%; inconclusive = no clear call, values can overlap the other calls; inactive = below about 68%;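 also: human melanocyte line stably carrying TRPM1 promoter luciferase reporter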
YB-1 expr inh: YB-1 expression inhibition; 0.37% of 30,000 active; U2OS, qRT-PCR YB-1 vs CDIP delta delta Cp, 16 h; active compounds read high; zero = DMSO, each unit about twofold; delta delta Cp (YB-1 minus CDIP) (concentration not given with the values); AID 434959;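 active = delta delta Cp rounded down to an integer at or above 3, about 3 SD of DMSO wells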;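 also: higher means less YB-1 transcript or more CDIP transcript relative to DMSO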
NOMO-1 viab: STK33 inhibitor candidate reducing NOMO-1 cell viability; NOMO-1 AML viability, CellTiter-Glo luminescence, 72 h; inhibition, % (no concentration beside the values); 7.5% of 37,000 active; AID 2330; in the data active = inhibition above about 80%; inconclusive = no clear call, values can overlap the other calls
* hit, by the source's call; ? = inconclusive; . = no result given; ! = not confirmed by another sample.

SMILES	U2OS ROS induce	PD-1 reverse act	MITF inh	YB-1 expr inh	NOMO-1 viab
C[C@H]1CN([C@@H](C)CO)C(=O)c2cccc(NS(C)(=O)=O)c2O[C@@H]1CN(C)Cc1ccc(-c2ccccc2)cc1	98*	1	1	0.18	13
COc1ccc([Si](C)(C)[C@@H]2[C@@H](CCO)O[C@]3(C(=O)N(Cc4ccc(NC(=O)[C@H](C)O)cc4)c4ccccc43)[C@H]2C)cc1	91*	.	.	-0.28	.
Cc1ccc(S(=O)(=O)Nc2ccc3c(c2)CC(=O)N([C@H](C)CO)C[C@H](C)[C@H](CN(C)CC2CCCCC2)O3)cc1	15	-2	-12	-0.12	99*
N#CC(C#N)=C(Nc1ccccc1Cl)SCc1cccc(F)c1	3	-1	89*	0.18	87*
Cc1ccc(S(=O)(=O)N(C)C[C@H]2Oc3ccc(NC(=O)Cn4cnnn4)cc3CC(=O)N([C@@H](C)CO)C[C@@H]2C)cc1	-2	2	-5	-0.073	-13
C[C@@H]1CN([C@H](C)CO)C(=O)c2cccc(NS(C)(=O)=O)c2O[C@H]1CN(C)Cc1ccc(-c2ccccc2)cc1	2	0	-12	-0.48	-7
COc1ccc(/C=C/C(=O)O[C@H]2[C@H](O[C@H]3[C@@H]4C=CO[C@@H](O[C@@H]5O[C@H](CO)[C@@H](O)[C@H](O)[C@H]5O)[C@@H]4[C@@]4(CO)O[C@@H]34)O[C@@H](C)[C@H](O)[C@H]2OC(C)=O)cc1	-9	2	-17	10*	1
COC(=O)C(CC#Cc1ccc2c(c1)[C@]1(C(=O)N2)[C@H](c2ccccc2OCCO)N2[C@H](c3ccccc3)[C@H](c3ccccc3)OC(=O)[C@H]2[C@@H]1C(=O)N1CCc2cc(OC)c(OC)cc2C1)C(=O)OC	175*	.	.	-0.24	.
C=CCSc1nc(N)c(C(=O)Nc2ccccc2)cc1C(N)=O	33	3	10	0.42	4
O=C(COc1ccc(Cl)cc1Cl)Nc1cccc(-c2nnc(-c3ccccc3)o2)c1	1	-7	-55	.	114*
C[C@H](CO)N1C[C@H](C)[C@@H](CN(C)Cc2ccc(Cl)c(Cl)c2)Oc2c(NC(=O)Nc3ccc(C(F)(F)F)cc3)cccc2C1=O	0	-4	2	-0.046	109*
CCCCc1ccc(NC(=O)CC)cc1	24	.	.	.	.
Cc1c(Cl)cccc1NC(=O)CN(c1cccc(F)c1)S(C)(=O)=O	3	0	9	.	17
CC(C)(C)NC(=O)[C@H]1C[C@H]2CCCC[C@H]2CN1C(=O)C12CC3CC(CC(C3)C1)C2	7	6	-14	-0.55	17
C[C@@H]1CN([C@H](C)CO)C(=O)c2cc(NC(=O)Cc3cn(C)c4ccccc34)ccc2O[C@@H]1CN(C)C(=O)Nc1ccc(F)cc1	-3	-1	12	0.31	23
Cc1ccc(S(=O)(=O)Nc2ccc3c(c2)C(=O)N([C@H](C)CO)C[C@@H](C)[C@@H](CN(C)Cc2ccc(C(F)(F)F)cc2)O3)cc1	5	-2	14	0.2	122*
C[C@@H]1CN([C@@H](C)CO)C(=O)c2cc(NC(=O)Cc3cn(C)c4ccccc34)ccc2O[C@@H]1CN(C)Cc1ccc(Oc2ccccc2)cc1	59	.	38	0.076	114*
C[C@H]1O[C@@H](O[C@H]2[C@@H](O)C[C@H](O[C@H]3[C@@H](O)C[C@H](O[C@H]4CC[C@@]5(C)[C@H](CC[C@@H]6[C@@H]5C[C@@H](O)[C@]5(C)[C@@H](C7=CC(=O)OC7)CC[C@]65O)C4)O[C@@H]3C)O[C@@H]2C)C[C@H](O)[C@@H]1O	-6	.	45	0.23	120*
CCCCCC(O)CC(O)CCc1ccc(O)c(OC)c1 (configuration not stated)	-3	.	.	-0.35	.
COC(=O)C(CC#Cc1ccc2c(c1)[C@]1(C(=O)N2)[C@H](c2ccc(OCCO)cc2)N2[C@H](c3ccccc3)[C@H](c3ccccc3)OC(=O)[C@H]2[C@@H]1C(=O)N1CCCCCCC1)C(=O)OC	128*	.	.	0.048	.
C[C@@H]1CCCCO[C@@H](CN(C)Cc2ccc(C(F)(F)F)cc2)[C@@H](C)CN([C@H](C)CO)C(=O)c2cc(NC(=O)NC3CCCCC3)ccc2O1	17	-1	32	0.12	?
N=c1n(CC(=O)c2ccco2)c2ccccc2n1Cc1ccccc1	8	1	-13	0.056	37
CC(Oc1ccc(Cl)cc1Cl)C(=O)Nc1cccc(Cl)c1N1CCOCC1 (configuration not stated)	-10	4	9	.	25
COc1ccc(/C=C/C(=O)O[C@@H]2[C@@H](O)[C@H](C)O[C@@H](O[C@H]3[C@@H]4C=CO[C@@H](O[C@H]5O[C@@H](CO)[C@H](O)[C@@H](O)[C@@H]5O)[C@@H]4[C@@]4(CO)O[C@@H]34)[C@@H]2OC(C)=O)cc1	-4	0	-2	-0.16	22
CC1CCN(S(=O)(=O)c2cccc(C(=O)NC(C)(C)CO)c2)CC1	0	0	8	.	6
SMILES	U2OS ROS induce	PD-1 reverse act	MITF inh	YB-1 expr inh	NOMO-1 viab
CCOC(=O)c1c(CNC(C)C)oc2ccc(OC)cc12	27	0	-6	10*	12
COc1ccc2c(c1)c(CC(=O)OCc1ccccn1)c(C)n2C(=O)c1ccc(Cl)cc1	-13	.	.	.	.
C[C@@H]1CN([C@@H](C)CO)C(=O)Cc2cc(NC(=O)Nc3ccc4c(c3)OCO4)ccc2O[C@@H]1CN(C)Cc1ccc(C(=O)Nc2ccccc2N)cc1	3	-2	-30	-0.16	101*
C[C@H]1CN([C@@H](C)CO)C(=O)c2cc(NC(=O)Nc3cccc4ccccc34)ccc2O[C@H]1CN(C)Cc1ccccc1	16	-1	13	-0.23	14
CCn1c(SCC(=O)Nc2cccc(C)c2C)nnc1-c1cccs1	-11	-1	-4	.	27
Cc1ccc(-c2nnc(SCC(=O)Nc3c(Cl)cc(Cl)cc3Cl)n2C)cc1	-4	2	3	.	13
CC(=O)Nc1ccc(S(=O)(=O)NC2CCCC2)cc1	-9	.	.	.	.
Cc1c(C)c(C)c(S(=O)(=O)N2CCCC2)c(C)c1C	-1	-2	-4	0.093	63
COc1cccc(C2CC(C(F)(F)F)n3ncc(C(=O)O)c3N2)c1 (configuration not stated)	14	0	-19	-0.09	-4
C[C@H](CO)N1C[C@H](C)[C@H](CN(C)Cc2ccc(C(=O)Nc3ccccc3N)cc2)Oc2ccc(NC(=O)Nc3ccc(F)cc3)cc2CC1=O	57	-4	9	0.27	127*
C[C@@H]1CN([C@H](C)CO)C(=O)c2cccc(NC(=O)c3nc4ccccc4s3)c2O[C@H]1CN(C)Cc1ccc(C(F)(F)F)cc1	8	-4	25	0.14	101*
COc1ccc(NC(=O)Nc2ccc3c(c2)C(=O)N([C@H](C)CO)C[C@H](C)[C@@H](CN(C)C(=O)Nc2ccc(F)cc2)O3)cc1	13	2	-3	-0.35	7
C[C@H](CO)N1C[C@H](C)[C@H](CN(C)Cc2ccc3c(c2)OCO3)Oc2ccc(NC(=O)Nc3cccc4ccccc34)cc2C1=O	7	.	0	-0.26	98*
CCCCCCCCC[C@@H](O)CC(=O)CCc1ccc(O)c(OC)c1	-3	1	2	-0.13	92*
CC1=CC(C)C2(COC(=O)NC3CCCCC3)COC3(CCCC3)C1C2C (configuration not stated)	15	1	20	-0.68	113*
Cc1ccc2nc(-c3ccncc3)cc(-c3ccccc3)c2c1	88*	.	.	.	.
CCOC(=O)c1nnn2c1nc(Sc1nnc(-c3ccncc3)n1C)c1ccccc12	161*	-5	7	-0.79	117*

Bioassay records (PubChem)
